Values joined by “and” are separate entries in the source; they are usually repeats but may differ in a detail not shown here. Identical values can stand only once. Over roughly 13,000 compounds, “IFI” has its median near 4; the highest 2% begin near 17. What follows is part of a selection rich in the highest values, with near analogues and random picks from the rest.
assay: GSK_TCMDC: Inhibition Frequency Index (IFI). The number of non-kinase HTS assays where a compound showed > 50 % inhibition, expressed as a percentage of the number of such assays in which the compound was tested; type: functional

SMILES | IFI
CN(C)Cc1cccc(-c2ccc(Nc3nccc(NCC(O)c4ccccc4)n3)cc2)c1 (stereo unspecified) | 17.2%
COc1ccc(CNCCCCCCNCc2ccc(OC)c3ccccc23)c2ccccc12 | 8.21%
Cc1cccc(NC(=O)NCc2ccccc2)n1 | 0.78%
CC(=O)Nc1nc(C(=O)Nc2ccc(-c3cccc(-c4nc5cc(C(F)(F)F)ccc5[nH]4)c3)cc2)cs1 | 6.03%
O=C(NCC1CCN(CCN2CCC(c3cn(CCO)c4ccccc34)CC2)CC1)c1ccc(-c2ccc(C(F)(F)F)cc2)cc1 | 10%
COc1ccc(CNCc2cccc(-c3ccc(-c4nc5ccccc5[nH]4)s3)c2)cc1 | 7.69%
Cc1cccc2nc(-c3ccc(-c4ccc(NC(=O)Nc5ccc(Cl)cc5)cc4)s3)[nH]c12 | 5.94%
COc1ccc(CCNCCCCCCNCCc2ccc(Cl)c3ccccc23)cc1OC | 9.42%
Cc1ccccc1Cc1cccc(/N=C(\N)Nc2ccc(Cl)cc2)n1 | 31.2%
O=C(Cc1ccc(-c2ccccc2)cc1)N[C@H]1CCN(Cc2ccc(OCCCN3CCCCC3)cc2)C1 | 7.53%
N/C(=N\c1cccc(Cc2ccccc2)n1)NCc1ccccc1 | 21%
O=C(/C=C/c1ccc(Cl)c(Cl)c1)NCCCCCCN1CCCN(C(=O)Nc2cccc(C(F)(F)F)c2)CC1 | 8.26%
Oc1ccc(CCNc2nc(NCCCOc3cccc(-c4ccccc4)c3)nc(N3CCNCC3)n2)cc1 | 18.8%
Cc1ccc(Nc2nccc(NCC(O)c3ccc(C(F)(F)F)cc3)n2)cc1 (stereo unspecified) | 9.18%
C[C@H](Cc1ccc(OCCCCCCOc2ccc(C[C@@H](C)NC[C@H](O)c3cccc(Cl)c3)cc2)cc1)NC[C@H](O)c1cccc(Cl)c1 | 16.9%
NCC1CCCN1Cc1cccc(-c2ccc(-c3nc4ccccc4[nH]3)s2)c1 (stereo unspecified) | 0.97%
Cc1cc(F)ccc1N(c1nc(-c2cc(Cl)ccc2Cl)cs1)C1CCNC1 (stereo unspecified) | 21.4%
N=C(NCc1ccc(O)cc1)Nc1nc(-c2ccc(OCCCn3ccnc3)cc2)cs1 | 6.47%
Cc1ccc2nc(C)n(C3CCN(C(=O)Cc4ccc(F)c(F)c4)CC3)c2c1 | 0%

SMILES | IFI
O=C(NCCOc1ccccc1)[C@H](Cc1ccccc1)Nc1ccnc(NCC2CCCCC2)n1 | 20%
CN1CCCC(CN2CCN(Cc3cccc(-c4cccc(-c5nc6ccccc6[nH]5)c4)c3)CC2)C1 (stereo unspecified) | 7.04%
CN(C)CCCOc1ccc(CCNCc2cccc(Oc3ccc(Cl)cc3)c2)cc1 | 7.97%
C#CCNCc1ccc(-c2ccc(-c3nc4cc(C(F)(F)F)ccc4[nH]3)s2)cc1 | 8.82%
CCN(CCCN1CCCCC1)c1cc(C)nc(Nc2ccc(C(C)C)cc2)n1 | 10.3%
Cc1cccc2nc(-c3cccc(-c4cccc(NC(=O)Cc5c[nH]cn5)c4)c3)[nH]c12 | 4.63%
CCOc1ccc(CNCCCCCCNCc2ccc(OCC)c3ccccc23)c2ccccc12 | 15.4%
CC(CN1CCN(C)CC1)C(=O)Nc1ccc(-c2cccc(-c3nc4ccccc4[nH]3)c2)cc1 (stereo unspecified) | 4.59%
Cc1ccc(Nc2nccc(NCC(O)c3cccc(F)c3)n2)cc1 (stereo unspecified) | 9.71%
C[C@H](Cc1ccc(OCCCCCCCOc2ccc(C[C@@H](C)NC[C@H](O)c3cccc(Cl)c3)cc2)cc1)NC[C@H](O)c1cccc(Cl)c1 | 22.1%
COCCN1CCN(Cc2ccc(-c3ccc(-c4nc5cccc(C)c5[nH]4)s3)cc2)CC1 | 6.86%
COc1cccc2c(NN=Cc3cccc(F)c3)ccnc12 | 2.99%
COc1ccc2nccc([C@@H](O)CN3CCC(NCc4nc5cc(F)cc(F)c5[nH]4)CC3)c2c1 | 3.65%
CC(Cc1ccc(COc2ccc(CC(CO)NCCc3cccc(Cl)c3)cc2)cc1)NCCc1cccc(Cl)c1 (stereo unspecified) | 16.6%
Cc1nc2ccc(-c3ccc(OC(F)(F)F)cc3)cc2c(O)c1C#N | 1.82%
COc1cc(CNCCCCCCNCc2cc(OC)cc3ccccc23)c2ccccc2c1 | 10.1%
Oc1ccc(CCNc2nc(NCc3ccccc3-c3ccc(C(F)(F)F)cc3)nc(N3CCCNCC3)n2)cc1 | 14.9%
CCOc1cc(CNCCCCCCNCc2cc(OCC)c(OCC)c3ccccc23)c2ccccc2c1OCC | 18.8%
Nc1c2c(nc3cc(NC(=O)c4ccc([N+](=O)[O-])cc4)ccc13)CCCC2 | 0%

SMILES | IFI
Cc1cc(=O)c(-c2ccc(Oc3cccc(C(F)(F)F)c3)cc2)c(C)[nH]1 | 2.56% and 2.24%
C=CCC1OC(=O)c2cc(OC)cc(OC)c21 (stereo unspecified) | 33.6%
Cc1cc(=NN=Cc2ccc(Cl)cc2)c2cccc(C)c2[nH]1 | 1.45%
Fc1cccc(C=NN=c2cc[nH]c3ccc(C(F)(F)F)cc23)c1 | 0%
COc1ccc2c(NN=Cc3ccc(N(C)C)cc3)ccnc2c1 | 5.8%
Oc1ccc(CCNc2nc(NCc3ccccc3-c3ccc(C(F)(F)F)cc3)nc(N3CCNCC3)n2)cc1 | 13.1%
COc1ccc(CCNCCCCCCNCCc2ccc(OC)c(OC)c2Cl)c(Cl)c1OC | 2.94%
COc1ccc(CCNCCCCCNCCCc2ccc(Cl)cc2)cc1OC | 2.8%
O=S(=O)(NCCN1CCCC1)c1ccc(-c2ccc(CNCc3ccccc3)cc2)cc1F | 6.54%
Oc1ccc(CCNc2nc(NCc3ccccc3Oc3ccc(C(F)(F)F)cc3)nc(N3CCNCC3)n2)cc1 | 20%
Oc1ccc(CCNc2nc(NCc3ccccc3-c3ccc(F)cc3)nc(N3CCNCC3)n2)cc1 | 13.6%
O=C(/C=C/c1ccc(Cl)c(Cl)c1)N1CCN(C(=O)Nc2cccc(C(F)(F)F)c2)CC1 | 24.2%
COc1cccc(-c2csc(C(=O)NCC3CCN(Cc4ccc(C(C)C)cc4)C3)c2)c1 (stereo unspecified) | 8%
O=C(Nc1cccc(C(F)(F)F)c1)c1ccc(S(=O)(=O)NCC2CCCN(CC3CCCCC3)C2)cc1 (stereo unspecified) | 5.1%
C[C@H](Cc1ccc(OCCCCCCOc2ccc(C[C@@H](C)N[C@H](C)c3ccccc3)cc2)cc1)NC[C@H](O)c1cccc(Cl)c1 | 19.6%
C=C[C@]1(C)C[C@@H](OC(=O)CNC[C@@H](O)CN2C[C@H](c3ccnc4ccc(OC)nc34)OC2=O)[C@@]2(C)[C@@H]3C(=O)CC[C@@]3(CC[C@@H]2C)[C@@H](C)[C@@H]1O | 1.56%
Cc1cc(F)ccc1Nc1nc(N(C)c2ccccc2)c2cc(OCCCN(C)C)ccc2n1 | 10.8%
CN1CCN(c2nc(NCCc3ccc(O)cc3)nc(NCc3ccccc3-c3ccc(C(F)(F)F)cc3)n2)CC1 | 11.8%
